Screening results as filed in PubChem.
HSF1 inhib: HSF1 inhibitors in luciferase reporter cells, primary screen, cell-based, NIH3T3, luminescence; NIH3T3-HGL HSE-luciferase, MG132-induced, luminescence 8 h; stronger effect = lower value; activity change, negative = inhibition, % at 7.5 µM (by protocol); hit rate 0.77% among 300,000;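 active = more than half of replicate wells show activity change below -50%, luminescence cut by over half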;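 note: luciferase reports HSF-1 transcriptional activity via heat shock element; 0% = median of DMSO wells and -100% = zero luminescence signal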
esBAF inh: Bmi1 luciferase reporter increase in mESCs, primary screen, esBAF inhibitor project, mouse ES cells, Bmi1 luciferase knock-in, single point | 24 h; 100% = twice the neutral-well signal | reporter increase, % at 12.5 µM | hit rate 2% among 350,000 | AID 602393, 2012; in the data active = activation above about 40%;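 note: 0% = median of the plate's neutral control wells and 100% = double that signal; a rise in the Bmi1 reporter signal indicates esBAF inhibition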
HSF1 activator: HSF-1 activators, primary screen, NIH3T3-HGL cells, MG132 stress, luminescence, single point; NIH3T3-HGL HSF-1 luciferase reporter, 8 h; 100% = twice DMSO control signal; activation, % at 9 µM; hit rate 1.7% among 300,000;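 active = mean replicate activation of at least 50% with a set share of replicates each reaching 50%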;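 note: 0% = median of the neutral control wells and 100% = twice that signal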
Vif inh: HIV Vif self-association inhibitors, primary screen, imaging, HEK293T, single point. HEK293T cells, Vif self-association by quenched fluorescence, 24 h. inhibition, % at 7.49 µM. hit rate 0.35% among 340,000. AID 602346, 2012; in the data active = inhibition above about 50%, passing the limit was not always enough
* = called active by the depositor; i = inactive; u = inconclusive; x = no result shown. An excerpt weighted towards active compounds, which were near 3.4% of everything screened.

SMILES	HSF1 inhib	esBAF inh	HSF1 activator	Vif inh
CC(C)CC#Cc1ccc2c(c1)O[C@@H](CN(C)CC1CCOCC1)[C@H](C)CN([C@H](C)CO)S2(=O)=O	x	-4	x	x
Cc1oc(-c2ccoc2)nc1CN(CC1CCC(=O)N1)C(C)C (stereo unspecified)	19	-2	72*	-3
CNC(=O)C[C@@H]1CC[C@H]2[C@H](COc3ccc(NC(=O)C4CCCCC4)cc3C(=O)N2C)O1	x	4	x	x
Cc1ccc(Cl)cc1N1CCN(C(=S)NCc2ccco2)CC1	49	x	45	0
Cc1nc(NCCc2ccccc2)sc1C(=O)N(C)C	11	41*	41	-7
COc1ccc(Br)cc1S(=O)(=O)Nc1ncccc1C	-88*	x	-90	-4
O=C(C[C@H]1CC[C@@H]2[C@H](COC[C@H](O)CN2S(=O)(=O)c2cccc(Cl)c2)O1)Nc1ccccc1	x	0	x	x
Cc1ccc(C(=O)NCc2ccc(N3CCN(C)CC3)cc2)cc1C	-69*	1	-75	-9
COc1ccc(C(=O)COc2cccc(NC(=O)c3ccco3)c2)cc1	2	x	-2	-7
O=C(Nc1nccs1)c1ccc(-c2ccc(F)cc2)o1	26	x	73*	7
CCOC(=O)CSc1ccc(-c2nc3cc(C)c(C)cc3[nH]2)cn1	2	-1	-3	8
S=C(Nc1ccc2[nH]ccc2c1)NC1CCCCC1	29	66*	36	-2
C/C(CC(=O)Nc1ccc(C)c(Cl)c1)=N\NC(=O)Cc1cnc(N)s1	27	x	61*	-1
CC(C)NC(=O)N(C)C[C@@H]1OCCCC[C@@H](C)Oc2ccc(NC(=O)Nc3cccc4ccccc34)cc2C(=O)N([C@@H](C)CO)C[C@@H]1C	x	-8	x	x
COc1cccc(CC(=O)Nc2ccc3c(c2)OC2(CCCC2)O3)c1	x	42*	x	-10
CNC(=O)NC(=S)NC(=O)c1ccccc1Cl	-76*	-8	-80	-2
O=C(N/N=C/c1cccc2ccccc12)c1cccs1	16	67*	32	-3
O=C(CCCOc1ccccc1)NNC(=O)c1ccncc1	x	-3	x	12
COCC1CCN(C(=O)c2cc(COc3ccc(C)c(C)c3)on2)C1 (stereo unspecified)	-6	1	12	5
COc1cc(-c2cnc3c(NC=O)cc(-c4cccc(NC(C)=O)c4)cn23)cc(OC)c1OC	x	-20	x	73*
Cc1cc(Oc2nc3ccccn3c(=O)c2/C=C(\C#N)C(=O)NC2CCS(=O)(=O)C2)ccc1Cl (stereo unspecified)	42	1	60*	6
CO[C@H]1CN(C)C(=O)c2cc(NS(=O)(=O)c3ccccc3C)ccc2OC[C@@H](C)NC[C@H]1C	x	-4	x	x
S=C(NCCc1ccc(Cl)cc1)NC1CCCCC1	30	63*	58*	-3
Cc1ccsc1C(=O)N/N=C/C=C/c1ccccc1[N+](=O)[O-]	22	45*	27	-2
COc1ccc(C(=O)Nc2ccc(C3CC3(Cl)Cl)cc2)cc1 (stereo unspecified)	21	91*	28	-3
SMILES	HSF1 inhib	esBAF inh	HSF1 activator	Vif inh
Cc1cc(C)n2nc(C(=O)Nc3nccs3)nc2n1	5	17	21	x
COC(=O)c1ccc(COn2nnc3ccccc32)cc1	41	31	59*	19
O=C1C=CC2(C=C1)O[C@H](Cc1ccccc1)[C@@H](Cc1ccccc1)O2	x	x	x	-8
O=C(Nc1ccc(Cl)c(S(=O)(=O)N2CCOCC2)c1)c1cc2ccccc2oc1=O	x	82*	x	31
Cc1ccc(-n2c(C)cc(/C=c3/sc4nc5ccccc5n4c3=O)c2C)cc1	-82*	x	-85	x
CN1C(=O)c2cc(NC(=O)c3cccc(F)c3)ccc2OC[C@H]2O[C@@H](CC(=O)O)CC[C@@H]21	x	-3	x	x
Cn1c(-c2ccc(F)cc2)cnc1NCc1cc2c(cc1[N+](=O)[O-])OCO2	2	x	-1	-7
O=C(NC1CCCC1)c1cc2cc(Br)ccc2o1	39	69*	60*	6
CCN(CC)C(=O)Oc1ccc(Br)cc1C(=O)Nc1ccc(F)cc1F	38	x	72*	-7
COC(=O)NCc1ccc(Cl)c(Cl)c1	0	-6	6	21
C[C@@H]1CN([C@@H](C)CO)C(=O)Cc2cc(NS(=O)(=O)c3cccs3)ccc2O[C@@H]1CN(C)Cc1ccc(C(F)(F)F)cc1	x	3	x	x
COc1ccc(S(=O)(=O)Nc2ccc3c(c2)C(=O)N([C@H](C)CO)C[C@H](C)[C@@H](CN(C)S(=O)(=O)c2ccc(F)cc2)OCCCC[C@H](C)O3)cc1	x	0	x	x
CN(C)S(=O)(=O)c1cccc(C(=O)Nc2ccc3c(c2)CCC3)c1	-1	10	-8	-13
CCOC(=O)/C(=C\c1ccc(Cl)cc1)c1nc2sc(C)c(C)c2c(=O)[nH]1	185	x	241*	2
COc1cc2c(cc1NC(=O)CSc1nc3ccc(C)cc3[nH]1)oc1ccccc12	48	x	74*	x
Cc1ccc(-c2ccc3c(c2)O[C@@H](CN(C)C(=O)Nc2ccc(F)cc2)[C@@H](C)CN([C@@H](C)CO)S3(=O)=O)cc1	x	0	x	x
COc1ccc(OCc2ccc(C(=O)O)cc2)cc1	14	51*	6	x
CSc1nc2sc3c(c2c(=O)n1C)CCC3	-7	6	4	-2
COc1ccc(NC(=O)c2cc3ccccc3o2)cc1OC	14	u	15	1
O=C(C[C@H]1CC[C@@H]2[C@H](COC[C@@H](O)CN2Cc2nccs2)O1)NCc1ccccc1	x	0	x	x
CCC(C)(C)c1nnc(NC(=O)c2ccc([N+](=O)[O-])cc2)s1	3	48*	34	x
COc1ccc(-c2cn(-c3ccccc3)c(=S)[nH]2)cc1OC	24	44*	45	-5
CN1CCC[C@H]1CCNc1ccc2c(=O)c3ccccc3n(C)c2c1	x	64*	x	x
O=C(Cc1cccnc1)N1[C@@H](CO)[C@@H]2c3ccccc3NC[C@@H]21	x	0	x	x
Clc1cc(Cl)c2nc(N3CCCCC3)sc2c1	13	53*	38	-2
SMILES	HSF1 inhib	esBAF inh	HSF1 activator	Vif inh
Nc1sc(-c2ccccc2)cc1-c1n[nH]c(=S)n1C1CCCCC1	72	x	84*	1
Cn1c(CS(=O)Cc2c(Cl)cccc2Cl)nnc1SCc1ccc(Cl)cc1 (stereo unspecified)	26	x	61*	24
O=C(C[C@@H]1CC[C@H](NC(=O)c2ccccc2)[C@H](CO)O1)NCCc1ccncc1	x	-2	x	x
Cc1noc(C)c1S(=O)(=O)Nc1ccc2c(c1)C(=O)N([C@@H](C)CO)C[C@@H](C)[C@@H](CN(C)S(=O)(=O)c1cn(C)cn1)O2	x	2	x	x
Cc1ccc(S(=O)(=O)N[C@H]2C=C[C@@H](CC(=O)N3CCN(c4ccccc4)CC3)O[C@H]2CO)cc1	x	-3	x	x
COc1cccc(NC(=O)CSc2nc(N)cc(N)n2)c1	29	x	66*	4
COc1ccc(NC(=O)Nc2cccc3c2O[C@@H](CN(C)S(=O)(=O)c2cccs2)[C@H](C)CN([C@H](C)CO)C3=O)cc1	x	-1	x	x
COC(=O)c1cc(=O)n(-c2ccccc2)c(=Nc2ccccc2)s1	22	11	41	5
O=c1c2c3c(sc2nc2n1CCC2)CCCCC3	6	x	7	1
